Rows were chosen to be rich in hits. Some 0.4% of all compounds tested hit in one or more screens of this group.
FMDV antiviral: FMDV antiviral activity by firefly signal; FMDV antiviral cell assay, firefly luciferase signal; actives 0.23% (n = 120,000); AID 1745856; Potency, µM (top dose mostly 57.5 µM), without a hit: top-dose activity change, negative = inhibition, actives largely listed as inhibitors; further: nearly all actives have a fitted effect of over 60% in size
FMDV Renilla: antivirals against foot and mouth disease virus replicon | FMDV replicon cells, Renilla luciferase signal | Potency, µM (highest dose often 57.5 µM), without a hit: at the top dose activity change, negative = inhibition, usual class: inhibitors | actives 0.32% (n = 120,000); further: nearly all actives have a fitted effect of over 55% in size
Starred values were filed as active, the others as inactive; ? = inconclusive; [ ] = remark or other dose. The call rests on the fitted dose curve. On the % scale 0 is the no-effect control and ±100 the full control effect; potency means the concentration at half of the fitted maximal effect.

SMILES	FMDV antiviral	FMDV Renilla
CCOC(=O)C1CCCN(S(=O)(=O)c2ccc3c(c2)CCCN3C(C)=O)C1 (stereo not given)	-32%	151%
Cc1cc(C)cc(C(=O)NCCc2csc(-c3ccc(C(F)(F)F)cc3)n2)c1	-15%	2%
Cn1c(=O)c2c(ncn2Cc2cccc3ccccc23)n(C)c1=O	?	5.6µM*
COC(=O)c1ccc2oc(=O)c(S(=O)(=O)c3ccccc3)cc2c1	-13%	-18%
O=C(O)Cn1cnnn1	-16%[11.5 µM]	-2%
Cc1ccccc1CN1CCC(N2CCCCCC2)CC1	25µM*	?
CCc1nn2c(=O)cc(CNc3ccc4c(c3)OCCCO4)nc2s1	4.5µM*	3%
O=C(Nc1ccc2c(c1)OCCCO2)c1ccc(SCc2cscn2)cc1	-10%	?
Cc1cc(C)cc(Oc2ccc(C#N)c(C#N)c2)c1	0%	21%
COc1ccc(C(=O)/C=C/c2ccccc2OCC#N)c2ccccc12	?	25µM*
COc1ccc(-c2nc(CSCC(=O)NCc3cccnc3)c(C)o2)cc1	14µM*	-14%
COC(=O)C1(NC(=O)c2cc(Cl)ccc2Cl)CCCCCC1	-11%	-5%
COc1cc(CNCC2CCNCC2)ccc1OCc1ccccc1Cl	?	35µM*
COc1ccc(CNC(=O)c2nccnc2N)cc1	28%	-19%
CC(C)NCCNC(=O)c1cccs1	2%	5%
COc1cccc(N2CCN(c3ncc4c(n3)CCN(Cc3ccc(Br)cc3)C4)CC2)c1	7.1µM*	4µM*
CCOc1ccc(CN(CC)Cc2cc(=O)oc3ccc(OC)cc23)cc1	?	25µM*
Cc1nc2sccn2c1-c1csc(Nc2cccc(Cl)c2C)n1	?	35µM*
Cc1ccc([N+](=O)[O-])[c]2c1[O][Hg]2	2.8µM*	?
Fc1cccc(-c2nc(COc3ccccc3F)co2)c1	160%	10%
CC(c1nc2ccccc2s1)N(C)S(=O)(=O)c1ccccc1 (stereo not given)	13%	0%[1.06 µM]
O=C(Cn1cnc2cc(F)ccc2c1=O)N1CCCC1c1ccc2c(c1)OCCO2 (stereo not given)	17%	-2%
CCCCC(CC)CN=C(N)NC(N)=NCCCCCCN=C(N)NC(N)=NCC(CC)CCCC (stereo not given)	?	28µM*
CC(=O)c1ccc(S(=O)(=O)N2CCn3cccc3C2c2ccc(F)c(F)c2)cc1 (stereo not given)	-9%	23%
CCCSc1nc(N)c2c3c(sc2n1)CCCC3C (stereo not given)	187%	8%
SMILES	FMDV antiviral	FMDV Renilla
C=CCNc1nc2c(c(=O)n(C)c(=O)n2C)n1CC(O)COc1ccc(OC)cc1 (stereo not given)	?	22µM*
CCOc1ccc(C(=O)Nc2nonc2-c2ccccc2)cc1	6%	-2%
O=C(COc1ccc2c(-c3ccc(F)cc3)noc2c1)OCc1ccccc1	2.8µM*	1%
O=C(CCC(=O)NC12CC3CC(CC(C3)C1)C2)Nc1cccnc1	6%	5%
Cc1ccc(OCC(O)Cn2c(NCC(=O)O)nc3c2c(=O)n(C)c(=O)n3C)cc1 (stereo not given)	-6%	-16%
O=S(=O)(Nc1nc2ccccc2nc1Nc1ccccc1)c1ccc(Cl)s1	4.5µM*	?
Cn1c(=O)c2c(ncn2Cc2ccc(Cl)c(Cl)c2)n(C)c1=O	-28%	?
CCCn1nc(C(=O)OCCOc2c(Cl)cccc2Cl)c2ccccc2c1=O	4%	1%
C=C(C)COc1ccc2c(=O)c(Oc3ccc(OC)cc3)c(C)oc2c1	46%	22%
Cc1cc(C(C#N)c2ccc(Cl)cc2)c(Cl)cc1NC(=O)c1cc(I)cc(I)c1O (stereo not given)	-31%[11.5 µM]	11µM*
COc1ccc(N(C(C)C(=O)NCc2ccc(Cl)cc2Cl)S(C)(=O)=O)cc1 (stereo not given)	41%	22%
Cc1cc(C)cc(NC(=O)C2CCCN2S(=O)(=O)c2ccc3c(c2)CCCC(=O)N3)c1 (stereo not given)	-29%	?
CC(C)Cn1c(SC(C)C(=O)Nc2ccc3c(c2)OCO3)nc2cc(Cl)ccc2c1=O (stereo not given)	2%	-6%
CCOc1ccc(C(=O)Nc2ccc(-n3nncc3-c3ccc(OC)cc3)cc2)cc1	-14%	-5%
O=C(Nc1ccccc1-c1nc2ccccc2s1)c1ccc(F)cc1	-13%	-9%
CN(C(=O)CSc1nc2ccc(NC(=O)COc3ccc(Cl)cc3)cc2s1)c1ccccc1	-19%	-13%
CC(=O)c1cccc(NCC(=O)Nc2ccc(C#N)cc2)c1	-2%	155%
CC(=O)Nc1ccc(N=CC2=C(O)CC(C)(C)CC2=O)cc1	6%	7%
Cc1oc2cc(O)ccc2c(=O)c1Oc1ccc(C(=O)O)cc1	26%	2%
Cc1ccccc1CN1CCC(C(=O)O)CC1	6%	5%
CCN1CCN(C(C(=O)O)c2c[nH]c3cc(NC(=O)c4ccccc4)ccc23)CC1 (stereo not given)	13µM*	1%
c1ccc(Nc2c3c(nc4ccccc24)CCC3)cc1	-12%	-24%
Cc1cc(N2CCCC2)nc(Nc2ccc(NC(=O)Nc3ccc(Cl)cc3)cc2)n1	48%	13%
